VP16 counter: inhibits Gal4-VP16 luciferase reporter, ROR gamma counter-screen; Potency, µM (titrated, usually from 53.6 µM), without a hit: at the top dose activity, negative = inhibition, usual class: inhibitors; Drosophila S2 Gal4-VP16 UAS-luciferase, luminescence, 20 h; actives 3.5% (n = 310,000);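 note: Gal4-VP16 expression switched on by copper sulfate through the metallothionein promoter; potency is the fitted concentration of half-maximal effect; nearly all actives have a fitted effect of over 50% in size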
RORg inh: ROR gamma (mouse) transcription inhibition | actives 5.4% (n = 310,000) | Potency, µM (series often up to 53.6 µM), for inactives: at the highest dose activity change, negative = inhibition, actives largely listed as inhibitors | Drosophila S2 Gal4-RORgamma UAS-luciferase reporter, 20 h; note: potency is the fitted concentration of half-maximal effect; nearly all actives have a fitted effect of over 60% in size
Target sequence (P51450 whole entry, looked up, the tested form may be a part): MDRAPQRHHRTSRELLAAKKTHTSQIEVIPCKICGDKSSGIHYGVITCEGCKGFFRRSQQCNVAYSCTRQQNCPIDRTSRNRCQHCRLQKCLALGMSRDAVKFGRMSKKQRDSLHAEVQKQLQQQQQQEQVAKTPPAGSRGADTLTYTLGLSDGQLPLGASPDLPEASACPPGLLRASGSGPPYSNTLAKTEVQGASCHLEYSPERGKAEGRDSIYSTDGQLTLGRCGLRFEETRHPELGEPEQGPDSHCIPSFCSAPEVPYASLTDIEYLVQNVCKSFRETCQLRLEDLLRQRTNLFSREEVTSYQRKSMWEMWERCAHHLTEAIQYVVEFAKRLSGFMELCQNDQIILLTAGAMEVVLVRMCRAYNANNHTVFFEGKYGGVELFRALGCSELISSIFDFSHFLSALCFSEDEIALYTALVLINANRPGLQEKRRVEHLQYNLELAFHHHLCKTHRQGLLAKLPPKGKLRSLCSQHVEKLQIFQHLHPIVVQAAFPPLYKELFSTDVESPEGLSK
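ROR gamma transcriptional activity was tracked as Gal4-UAS luciferase output in stably transfected Drosophila Schneider cells, with compound added 1 hr before 700 uM copper sulfate induction and a 20 hr ambient-temperature incubation.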
TDP1 cell noCPT: qHTS for Inhibitors of human tyrosyl-DNA phosphodiesterase 1 (TDP1): qHTS in cells in absence of CPT. DT40 Tdp1-/- hTDP1 cells, no CPT, ATP luminescence, 48 h. Potency, µM (titrated, usually from 46.2 µM), for the others: top-dose activity change, negative = growth inhibition, hits mostly inhibitors. actives 15% (n = 420,000); note: potency is the fitted concentration of half-maximal effect; nearly all actives have a fitted effect of over 55% in size
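Stably hTDP1-transfected Tdp1-null chicken DT40 cells were treated with library compounds minus camptothecin and grown for at least 48 hr at 37 °C, after which cellular ATP was quantified by luminescence.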
DT40 TDP1 CPT: growth inhibition of DT40 Tdp1-/-;hTDP1 cells with camptothecin (screen for TDP1 inhibitors). Potency, µM (doses to about 46.2 µM), for the others: at the highest dose activity change, negative = growth inhibition, hits mostly inhibitors. chicken DT40 Tdp1-/-;hTDP1 cells + 20 nM CPT, ATP luminescence, 48 h. AID 686979. actives 12% (n = 420,000); note: potency is the fitted concentration of half-maximal effect; nearly all actives have a fitted effect of over 55% in size
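Chicken DT40 Tdp1-/- cells complemented with human TDP1, 400 cells/well, exposed to compounds plus 20 nM camptothecin for at least 48 h at 37 C; viability read as ATP content by CellTiter-Glo luminescence.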
LDHA inh: blocks human lactate dehydrogenase A. actives 0.15% (n = 480,000). purified LDHA, NADH/diaphorase-resazurin fluorescence; active compounds read low. AID 1347041. activity change, % (values are at about 110 or 230 µM); in the data active = activity change below about -30%; inconclusive = mostly about -25% to -30%;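 note: plate controls were DMSO wells for no effect and wells without enzyme for full effect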
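Human LDH5 (2 nM) was incubated with 0.06 mM NADH and 0.2 mM pyruvate for 5 min at room temperature in Tris pH 7.4. Remaining NADH was coupled through diaphorase/resazurin, and resorufin fluorescence was read at 0 and 20 min.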
IL1B secr inh: inflammasome signaling inhibition, IL-1 beta readout; THP-1 LPS/ATP IL-1B secretion, AlphaLISA, 16 h; active compounds read low; activity change, % at 57.5 µM; actives 4.7% (n = 360,000); AID 743279; in the data active = activity change below about -50%; inconclusive = mostly about -30% to -49%
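Secreted IL-1B measured by AlphaLISA bead assay after 16 h compound exposure of THP-1 cells; compounds (final up to 57.5 uM) added 1 h before LPS (250 ng/mL) and ATP (1.25 mM) stimulation; lower signal means less secretion.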
Starred values were filed as active, the others as inactive; ! = a repeat was not active; [ ] = another dose, or the depositor's remark. The list is not random: actives were taken first. Their share in the collection is about 18%. Unless noted, calls come from the whole dose curve; as a rule, active = well fitted curve in the direction sought with a large enough effect; inconclusive = small, poorly fitted or top-dose-only effect, or another doubt; inactive = no such curve, though single readings can be large; an effect the other way counts as inactive or inconclusive. Unless noted, % is set by controls: 0 for no effect and ±100 for the full control effect.

Results for O=C(CN1C(=O)S/C(=C/c2ccc(N3CCOCC3)cc2)C1=O)N1CCOCC1 ?
VP16 counter: -28%; RORg inh: -25%; TDP1 cell noCPT: -12%; DT40 TDP1 CPT: -19%; LDHA inh: -4; IL1B secr inh: 6

How did COc1ccc(C2CC(c3ccc4ccccc4c3)=NN2C(=O)CN2CCC(C(N)=O)CC2)cc1 (stereo not drawn) do in these assays?
VP16 counter: -8%; RORg inh: -2%; TDP1 cell noCPT: inconclusive; DT40 TDP1 CPT: inconclusive; LDHA inh: -3; IL1B secr inh: -82*

How did CC(C)CC(NC(=O)C1CCC(C)CC1)C(=O)N1CCN(c2ccccn2)CC1 (stereo not drawn) do in these assays?
VP16 counter: -4%; RORg inh: 17%; TDP1 cell noCPT: 23µM*; DT40 TDP1 CPT: 16µM*; LDHA inh: -3; IL1B secr inh: -18

How did CCOC(=O)c1sc(NC(=O)Nc2ccc(F)cc2)nc1C do in these assays?
VP16 counter: inconclusive; RORg inh: -8%; TDP1 cell noCPT: inconclusive; DT40 TDP1 CPT: inconclusive; LDHA inh: 0

Results for c1ccc2c3c(ccc2c1)-c1cccc2cccc(c12)O3 ?
LDHA inh: 18

Results for CC(=O)Nc1ccc(NS(=O)(=O)c2ccc(C)cc2)cc1[N+](=O)[O-] ?
VP16 counter: -4%; RORg inh: -12%; TDP1 cell noCPT: -5%; DT40 TDP1 CPT: 4%; LDHA inh: -6

Results for COc1ccc(C(C)=O)cc1CC1(C)C(=O)Nc2ccc(OC(F)(F)F)cc21 (stereo not drawn) ?
TDP1 cell noCPT: inconclusive; DT40 TDP1 CPT: inconclusive; LDHA inh: -7; IL1B secr inh: 2

Results for CCC(Cc1c(I)cc(I)c(N)c1I)C(=O)O (stereo not drawn) ?
VP16 counter: -3%; RORg inh: 21%; TDP1 cell noCPT: 9µM*!; DT40 TDP1 CPT: 4%; LDHA inh: -11; IL1B secr inh: 67

Results for O=C(Nc1ccccc1)N(O)c1ccc(Cl)cc1 ?
VP16 counter: 0%; RORg inh: -10%; TDP1 cell noCPT: 29µM*; DT40 TDP1 CPT: 18µM*; LDHA inh: 6; IL1B secr inh: 10

How did CCOC(=O)c1c(C)oc2nc(C)nc(NCCc3ccc(Cl)cc3)c12 do in these assays?
TDP1 cell noCPT: 13µM*; DT40 TDP1 CPT: inconclusive; LDHA inh: -8

How did CCOc1cccc(/C=C/c2cc(C(=O)O)c3ccccc3n2)c1OC do in these assays?
VP16 counter: inconclusive; RORg inh: 4.5µM*; TDP1 cell noCPT: -7%; DT40 TDP1 CPT: -11%; LDHA inh: -5; IL1B secr inh: -2

What do the screens show for `CCC(C)NC(=S)Nc1ccc(F)cc1` (stereo not drawn)?
VP16 counter: inconclusive; RORg inh: 10µM*; TDP1 cell noCPT: -22%; DT40 TDP1 CPT: -23%; LDHA inh: -1; IL1B secr inh: 0

What do the screens show for `Cc1nc(C(C)N(C)Cc2nc(-c3ccc4c(c3)OCO4)no2)c(C)s1` (stereo not drawn)?
VP16 counter: inconclusive; RORg inh: 18µM*; TDP1 cell noCPT: inconclusive; DT40 TDP1 CPT: 23µM*; LDHA inh: 3; IL1B secr inh: -18

Results for COc1cc(C(=O)NCC(c2cccs2)N2CCOCC2)cc(Br)c1OCc1ccccc1 (stereo not drawn) ?
TDP1 cell noCPT: 9.2µM*; DT40 TDP1 CPT: 9.2µM*; LDHA inh: -2; IL1B secr inh: -8

What do the screens show for `COc1cc(OC)cc(C(=O)Nc2cc(C)nn2-c2ccccc2)c1`?
VP16 counter: -13%; RORg inh: 12%; TDP1 cell noCPT: -20%; DT40 TDP1 CPT: -29%; LDHA inh: -3; IL1B secr inh: -17

What do the screens show for `COCCCNC(=O)C[C@@H]1C[C@@]2(C(=O)OC)CCCCC=C2N(CCc2ccc(OC)c(OC)c2)C1=O`?
TDP1 cell noCPT: inconclusive; DT40 TDP1 CPT: -15%; LDHA inh: -2; IL1B secr inh: 24

What do the screens show for `COc1cccc(NC(=O)Cn2c(=O)n(-c3cccc(OC)c3)c(=O)c3c4c(sc32)CCCC4)c1`?
TDP1 cell noCPT: 18µM*; DT40 TDP1 CPT: 13µM*; LDHA inh: -1

How did Cc1ccc2c(CSc3nnnn3C3CC3)cc(=O)oc2c1C do in these assays?
LDHA inh: -2

How did CC(Oc1ccc(F)cc1)C(=O)N(Cc1ccccc1)c1c(N)n(Cc2ccccc2)c(=O)[nH]c1=O (stereo not drawn) do in these assays?
TDP1 cell noCPT: 2%; DT40 TDP1 CPT: 3%; LDHA inh: -3; IL1B secr inh: 14

Results for CCC(=O)N1CCc2cc(S(=O)(=O)CCC(=O)N3CCN(c4cccc(C)c4)C(C)C3)ccc21 (stereo not drawn) ?
TDP1 cell noCPT: 4.6µM*; DT40 TDP1 CPT: 12µM*; LDHA inh: -1

Results for COc1ccc(-c2nc3c4ccccc4ccn3c2CC2CCCCC2)cc1OC ?
TDP1 cell noCPT: 23µM*; DT40 TDP1 CPT: inconclusive; LDHA inh: 1; IL1B secr inh: 5

Results for N#C/C(=C(/O)COC(=O)c1ccccc1O)c1nc2ccccc2s1 ?
VP16 counter: -1%; RORg inh: -19%; TDP1 cell noCPT: 16µM*; DT40 TDP1 CPT: -26%; LDHA inh: 1; IL1B secr inh: 14

What do the screens show for `O=C(CSc1nc(Cl)nc2nc[nH]c12)NCCc1c[nH]c2ccccc12`?
LDHA inh: 5

Results for CSc1cccc(NC(=S)N(CCC(C)C)C2CCN(C(C)C)CC2)c1 ?
VP16 counter: inconclusive; RORg inh: 13µM*; TDP1 cell noCPT: -20%; DT40 TDP1 CPT: -8%; LDHA inh: -4; IL1B secr inh: -25

What do the screens show for `O=C1CCCCC1OC(=O)C12CC3CC(CC(Cl)(C3)C1)C2` (stereo not drawn)?
LDHA inh: 0

Results for Cc1cc(NC(=O)OC(C)(C)C)c(-n2nnnc2C(C(=O)c2ccc3c(c2)OCO3)N2CCN(c3ccccn3)CC2)cc1C (stereo not drawn) ?
TDP1 cell noCPT: 16µM*; DT40 TDP1 CPT: 23µM*; LDHA inh: 9; IL1B secr inh: -12

Results for CNC(=O)c1ccc(Nc2nnc(-c3ccc(O)cc3)c3ccccc23)cc1 ?
VP16 counter: -6%; RORg inh: 17%; TDP1 cell noCPT: inconclusive; DT40 TDP1 CPT: -22%; LDHA inh: 1; IL1B secr inh: -8

Results for COC(=O)CSc1nc(C)c(C(=O)Nc2ccccc2C)c(-c2ccc(Cl)cc2)c1C#N ?
VP16 counter: 1%; RORg inh: 1%; TDP1 cell noCPT: inconclusive; DT40 TDP1 CPT: inconclusive; LDHA inh: -2; IL1B secr inh: -76*

How did CCOc1ccc(NC(=O)C2CCCCN2S(=O)(=O)c2ccccc2)cc1 (stereo not drawn) do in these assays?
VP16 counter: 0%; RORg inh: 26%; TDP1 cell noCPT: inconclusive; DT40 TDP1 CPT: inconclusive; LDHA inh: -1; IL1B secr inh: 17

How did CCC(C(=O)OCC(=O)C1(O)CCC2C3CCC4=CC(=O)CCC4(C)C3C(O)CC21C)C(C)C (stereo not drawn) do in these assays?
TDP1 cell noCPT: 16µM*; DT40 TDP1 CPT: 9.2µM*; LDHA inh: 0; IL1B secr inh: -27

What do the screens show for `Cn1c(-c2ccccc2)cc(=O)cc1-c1ccccc1`?
TDP1 cell noCPT: -18%; DT40 TDP1 CPT: -8%; LDHA inh: -17; IL1B secr inh: 19

Source: PubChem BioAssay (National Center for Advancing Translational Sciences (NCATS))
